# Assay results taken from PubChem BioAssay AID624405 (Broad Institute, 2012).
# Screen size: about 1,900 compounds; about 250 (13%) were called active. Another 4% or so got no clear call; they are omitted. A selection follows. Potency and affinity values are given separately. Unmarked numbers belong to inactive results.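 The calls were made as follows: active = fitted curve reaches 40% rescue activity at or below the top valid dose, in every test run; inconclusive = test runs disagree, some active and some inactive; inactive = every run misses the threshold or moves the wrong way.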
# Test: rescue of simvastatin-induced ATP loss – cell-based, C2C12 myotubes, ATP luminescence, cherry pick, dose response (AID 624405);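 also: myotubes are challenged with simvastatin at 10 µM to lower ATP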
# Conditions: 48 h, scaled: DMSO wells 0, geranylgeraniol wells 100; series mostly up to 19.5 µM; rescue activity (ATP increase): at the top concentration
row,SMILES,rescue activity (ATP increase)
1,Fc1ccccc1OCCCN1CCOCC1,6.51%
2,C[C@H]1CN([C@@H](C)CO)C(=O)c2cc(/C=C/c3ccccc3)cnc2O[C@@H]1CN(C)C(=O)Nc1ccccc1F,21.6%
3,C=CCSc1nc(C)c2cc(C)cc(C)c2n1,-29.5%
4,O=S(=O)(NCc1csc(-c2cccs2)n1)c1cccc(C(F)(F)F)c1,12.9%
5,CC(C)(CSc1ncccn1)NS(=O)(=O)c1ccccc1,-8.32%
6,COc1ccc(NC(=O)N(C)C[C@H]2OCCCC[C@H](C)Oc3ccc(NS(=O)(=O)c4c(C)noc4C)cc3C(=O)N([C@@H](C)CO)C[C@H]2C)cc1,6.36%
7,Cc1cc(C)n(C(=O)c2ccc(S(=O)(=O)NCC3CCCO3)cc2)n1 (stereo not given),2.29%
8,C[C@@H]1CN([C@@H](C)CO)C(=O)c2cccc(NC(=O)C3CCCCC3)c2O[C@H]1CN(C)S(=O)(=O)c1ccc(Cl)cc1,12.9%
9,C[C@@H]1CCCCO[C@@H](CN(C)Cc2ccc(Cl)c(Cl)c2)[C@H](C)CN([C@@H](C)CO)C(=O)c2cc(NC(=O)Cc3ccccc3)ccc2O1,34.2% [at 21 µM]
10,O=c1cc(CN2CCN(Cc3ccccc3)CC2)c2cc3c(cc2o1)CCC3,-1.9%
11,Cc1cccn2c(=O)c3cc(C(=O)NCCC4=CCCCC4)n(C)c3nc12,-167%
12,Cc1sc2nc3ccc(N4CCCCC4)nn3c(=O)c2c1C,-16.1%
13,CN(C)C(CNC(=O)NC1CCCCC1)c1cccnc1 (stereo not given),3.47%
14,C[C@@H]1CN([C@@H](C)CO)C(=O)c2cc(NC(=O)Nc3ccc(F)cc3)ccc2O[C@@H](C)CCCCO[C@H]1CN(C)Cc1ccncc1,18.6% [at 21 µM]
15,COC(=O)c1cc(OC)c(OC)cc1NC(=O)Nc1cccc(C(C)=O)c1,38.3%
16,C[C@H]1CN([C@@H](C)CO)C(=O)Cc2cc(NC(=O)Cc3ccccc3)ccc2O[C@@H]1CN(C)Cc1ccc(Oc2ccccc2)cc1,30.6% [at 21 µM]
17,O=C(COc1cccc(C(F)(F)F)c1)Nc1ccc(S(=O)(=O)N2CCCC2)cc1,-40.5%
18,O=C(OCCOc1ccc(Br)cc1)c1cnccn1,9.55%
19,O=C(c1cnccn1)N1CCN(C/C=C/c2ccccc2)CC1,16.1%
20,C[C@H]1CN([C@@H](C)CO)C(=O)c2cc(NC(=O)C3CC3)ccc2O[C@@H]1CN(C)CC1CCCCC1,7.65% [at 21 µM]
21,C[C@H](CO)N1C[C@H](C)[C@H](CN(C)Cc2ccc(C(F)(F)F)cc2)Oc2c(NC(=O)Nc3cccc4ccccc34)cccc2C1=O,-21.9%
22,C[C@@H]1CN([C@H](C)CO)C(=O)c2cc(NC(=O)Nc3cccc4ccccc34)ccc2O[C@@H](C)CCCCO[C@@H]1CN(C)Cc1ccc2c(c1)OCO2,-26.6%
23,COc1ccc(NC(=O)Nc2ccc3c(c2)C(=O)N([C@@H](C)CO)C[C@H](C)[C@@H](CN(C)Cc2ccc(C(F)(F)F)cc2)OCCCC[C@H](C)O3)cc1,-29.1%
24,C[C@@H]1CN([C@@H](C)CO)C(=O)c2cccc(NC(=O)C3CCOCC3)c2O[C@@H]1CN(C)S(=O)(=O)c1cn(C)cn1,10.6%
25,COC(=O)[C@H]1[C@H](CO)[C@H]2Cn3c(ccc(C4=CCCCC4)c3=O)[C@H]2N1CC1CCCCC1,34.2%
